Data from PubChem BioAssay (EPA / NIEHS).
Records with an inconclusive call do not appear. Calls of active or inactive are those of the source. How the source made its calls, unless noted: active means hit-call score of the fitted dose curve at least 0.9, where 1 is the maximum; inactive means score below 0.9.

Columns and labels:
[1] = CCTE_Harrill_HTTr_Viability_MCF7: CCTE's 6-hour Cell Viability Assessment for the High-Throughput Transcriptomics (HTTr) Platform, in MCF-7 cells cultured in DMEM + 10% fetal bovine serum, Harrill Lab (AID 2284010)
In short: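 PI exclusion, high-content imaging; 8-pt dilution series, 6 h exposure; bidirectional fit vs DMSO (neg. ctrl/baseline); gain of signal = loss of membrane integrity.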

[2] = CCTE_Harrill_HTTr_Apoptosis_MCF7: CCTE's 6-hour Apoptosis Assessment for the High-Throughput Transcriptomics (HTTr) Platform, in MCF-7 cells cultured in DMEM + 10% fetal bovine serum, Harrill Lab (AID 2284011)
In short: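 Apoptosis in MCF-7 cells grown in DMEM with 10% fetal bovine serum was scored after a six hour exposure by high content imaging of caspase-3/7 activation (CellEvent Caspase 3/7 Green), with DMSO serving as negative control and baseline.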

[3] = system: DIO1 (gene 1733); experiment: CCTE_GLTED_hDIO1: CCTE's human Deiodinase 1 (DIO1) Inhibition Assay, Great Lakes Toxicology and Ecology Division (GLTED) Lab (AID 2283987; active means hit-call score of the fitted dose curve at least 0.9, where 1 is the maximum;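 further: isolated human DIO1 enzyme in a cell-free setup rather than cells; enzyme activity read as free iodide liberated from substrate via Sandell-Kolthoff colorimetry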)
In short: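 Chemicals are tested on human DIO1 without cells for 3 h. Uninhibited enzyme frees iodide, which speeds cerium(IV) reduction by arsenic and is read by spectrophotometry.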

[4] = CCTE_Shafer_MEA_acute_firing_rate_mean: CCTE's Neural Acute Assay for Mean Firing Rate, Shafer Lab (AID 2284009);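 further: analyzed for loss of signal so actives lower firing rate relative to DMSO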
In short: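 Primary rat cortical neurons on 16-electrode MEA wells were exposed on DIV 13 or 15 to compound (0.03-40 uM). Spike counts per recording time, averaged over electrodes, were compared between 40-min baseline and 40-min post-exposure recordings as percent change.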

[5] = CCTE_Harrill_HTTr_CellCount_MCF7: CCTE's Cell Proliferation Assessment for the High-Throughput Transcriptomics (HTTr) Platform, Harrill Lab (AID 2284012; active means hit-call score of the fitted dose curve at least 0.9, where 1 is the maximum;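 further: count of Hoechst-stained nuclei per well by high-content imaging in MCF-7 cells; cells exposed to compound for six hours; intended direction is loss of nuclei count meaning fewer cells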)
In short: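 Readout: Hoechst nuclear count by high-content imaging. MCF-7, 8-point dilution series, 6 h exposure. Bidirectional fit vs DMSO baseline.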

[6] = CCTE_Shafer_MEA_acute_burst_number: CCTE's Neural Acute Assay for Single-Electrode Bursts, Shafer Lab (AID 2284013)
In short: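 Primary rat cortical neurons on 16-electrode MEA wells, DIV 13 or 15, exposed to compound (0.03-40 uM; ≥3 wells); 40-min recordings at 37 C before and after treatment. Burst count expressed as percent change from baseline, DMSO as negative control.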

[7] = CCTE_Shafer_MEA_acute_burst_duration_mean: CCTE's Neural Acute Assay for Mean Burst Duration, Shafer Lab (AID 2284014);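 further: hits are decreases in mean burst duration relative to DMSO controls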
In short: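 Mean burst duration was compared between a 40 min baseline and a 40 min recording in the presence of compound (0.03-40 uM, 37 C), giving percent change per well. Cultures were rat cortical neurons at DIV 13 or 15; wells needed ≥10 active electrodes.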

[8] = CCTE_Shafer_MEA_acute_per_burst_spike_number_mean: CCTE's Neural Acute Assay for Average Number of Spikes Per Burst, Shafer Lab (AID 2284015);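 further: hits are decreases in mean spikes per burst versus baseline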
In short: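 Percent change in mean spikes per single-electrode burst is compared between a 40 min baseline and a 40 min recording with compound (0.03-40 uM). Cultures were rat cortical neurons on MEA plates at DIV 13 or 15, recorded at 37 C, with DMSO as the negative control.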

[9] = CCTE_Shafer_MEA_acute_interburst_interval_mean: CCTE's Neural Acute Assay for Mean Interburst Interval, Shafer Lab (AID 2284016);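 further: percent change of mean interburst interval versus each well's own pre-dose baseline; curves fitted for decrease in interburst interval relative to DMSO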
In short: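 Percent change in mean single-electrode interburst interval was calculated per well from 40 min recordings before and after compound (0.03-40 uM). Recordings were made at 37 C on rat cortical cultures at DIV 13 or 15, with spikes detected at 8x rms threshold.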

[10] = CCTE_Shafer_MEA_acute_burst_percentage_std: CCTE's Neural Acute Assay for Standard Deviation of Burst Percentage, Shafer Lab (AID 2284018);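 further: fitted in the negative direction so actives lower burst percentage SD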
In short: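 Value is percent change from baseline in the across-electrode SD of spikes-in-bursts percentage, wells with >/= 10 active electrodes. Acute 40-min exposure to 0.03-40 uM on DIV 13 or 15 rat cortical cultures, recorded at 37 C after 40-min baseline.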

[11] = CCTE_Shafer_MEA_acute_per_network_burst_spike_number_mean: CCTE's Neural Acute Assay for Average Number of Spikes in a Network Burst, Shafer Lab (AID 2284019)
In short: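 Percent change from baseline in mean spikes per network burst, spikes detected at 8x rms noise. Each compound at 0.03-40 uM in at least three wells of rat cortical cultures, recorded 40 min before and 40 min during exposure.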

[12] = CCTE_Shafer_MEA_acute_per_network_burst_spike_number_std: CCTE's Neural Acute Assay for Standard Deviation of Number of Spikes in a Network Burst, Shafer Lab (AID 2284020);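 further: fitted for decrease in spike-number SD versus DMSO so actives lower it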
In short: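 Endpoint: percent change from 40 min baseline in standard deviation of spikes per network burst, after 40 min compound exposure (0.03-40 uM, 37 C). Cortical rat neurons on MEA at DIV 13 or 15; spikes detected at 8x rms noise, 300-5000 Hz band-pass.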

[13] = CCTE_Shafer_MEA_acute_per_network_burst_electrodes_number_mean: CCTE's Neural Acute Assay for Mean Number of Electrodes in a Network Burst, Shafer Lab (AID 2284021);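 further: curves fitted for decreases only so hits reduce electrodes per burst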
In short: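 Percent change from baseline in average electrode count per network burst, rat cortical cultures on 48-well MEAs; 40-min recordings each side of exposure, DIV 13 or 15; threshold 8x rms noise; DMSO as negative control.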

[14] = CCTE_Shafer_MEA_acute_network_burst_percentage: CCTE's Neural Acute Assay for Percentage of Network Bursts, Shafer Lab (AID 2284022);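 further: curves fitted for loss so actives lower network burst percentage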;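 on outcome: rat primary cortical neuron networks on multiwell MEA recorded 40 min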
In short: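 On DIV 13 or 15, at least three wells of rat cortical neurons per compound are dosed at 0.03-40 uM. Spontaneous firing is detected at 8x rms noise for 40 min before and after dosing at 37 C. The percent change in network-burst spike share is reported.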

[15] = CCTE_Shafer_MEA_acute_cross_correlation_area: CCTE's Neural Acute Assay for Area of Cross Correlation, Shafer Lab (AID 2284024);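 further: area under pooled inter-electrode spike cross-correlation near zero lag as percent change from own baseline; curves fitted for loss of cross-correlation area so actives lower synchrony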
In short: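 Extracellular recordings from cultured rat cortical neurons measure network synchrony as cross-correlation area; each well's post-compound value (0.03-40 uM, 40 min) is compared with its own 40 min baseline to give percent change.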

[16] = molecular target: Nucleoli Translocation, AR (gene 367) (UniProt P10275); experiment: UPITT_HCI_U2OS_AR_TIF2_Nucleoli_Antagonist: University of Pittsburgh U2OS Androgen Receptor-Transcriptional Intermediary Factor 2 (AR-TIF2) Antagonism High Content Imaging Assay for Nucleoli Translocation (AID 2283997; active means hit-call score of the fitted dose curve at least 0.9, where 1 is the maximum)
Sequence of Nucleoli Translocation, AR (gene 367) (P10275 whole entry, looked up, the tested form may be a part): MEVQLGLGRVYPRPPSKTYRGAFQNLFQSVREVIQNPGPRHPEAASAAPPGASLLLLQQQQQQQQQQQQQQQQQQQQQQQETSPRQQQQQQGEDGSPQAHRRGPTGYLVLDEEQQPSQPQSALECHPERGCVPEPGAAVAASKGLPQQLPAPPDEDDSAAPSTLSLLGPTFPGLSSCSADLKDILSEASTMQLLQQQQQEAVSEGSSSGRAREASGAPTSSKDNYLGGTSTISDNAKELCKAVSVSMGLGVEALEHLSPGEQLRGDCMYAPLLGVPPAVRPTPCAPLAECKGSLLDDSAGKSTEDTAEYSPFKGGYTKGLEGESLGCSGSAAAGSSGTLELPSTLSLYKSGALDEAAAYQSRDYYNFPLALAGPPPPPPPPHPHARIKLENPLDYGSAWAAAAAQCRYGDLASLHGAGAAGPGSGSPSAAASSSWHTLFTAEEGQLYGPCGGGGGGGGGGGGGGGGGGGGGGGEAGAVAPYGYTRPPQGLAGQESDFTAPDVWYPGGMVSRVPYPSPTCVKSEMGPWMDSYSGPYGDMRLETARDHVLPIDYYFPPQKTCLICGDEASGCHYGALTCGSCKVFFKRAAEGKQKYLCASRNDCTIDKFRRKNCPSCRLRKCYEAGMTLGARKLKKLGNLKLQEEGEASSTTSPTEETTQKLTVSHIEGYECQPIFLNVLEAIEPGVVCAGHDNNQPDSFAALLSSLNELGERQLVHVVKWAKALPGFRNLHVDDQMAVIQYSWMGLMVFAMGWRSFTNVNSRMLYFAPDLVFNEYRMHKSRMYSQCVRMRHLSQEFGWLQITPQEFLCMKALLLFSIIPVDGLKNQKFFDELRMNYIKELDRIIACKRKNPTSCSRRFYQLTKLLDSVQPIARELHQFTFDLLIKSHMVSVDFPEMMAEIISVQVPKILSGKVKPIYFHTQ
In short: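 Antagonism is read as loss of nucleolar AR-RFP signal relative to DHT, imaged in U2OS cells also carrying GFP-TIF2. Compounds screened at 20 uM final, 0.2% DMSO; primary actives retested in triplicate.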

[17] = molecular target: Nucleoli Translocation, AR (gene 367) (UniProt P10275); experiment: UPITT_HCI_U2OS_AR_TIF2_Nucleoli_Agonist: University of Pittsburgh U2OS Androgen Receptor-Transcriptional Intermediary Factor 2 (AR-TIF2) Agonism High Content Imaging Assay for Nucleoli Translocation (AID 2283998; active means hit-call score of the fitted dose curve at least 0.9, where 1 is the maximum)
In short: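 High-content images quantify nucleolar accumulation of RFP-fused AR in cells also expressing GFP-TIF2; the endpoint is fitted as signal gain versus DMSO controls across final concentrations of 0.195 to 50 uM.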

[18] = molecular target: Ratio of Nucleoli Translocation and Cytoplasm, AR (gene 367) (UniProt P10275); experiment: UPITT_HCI_U2OS_AR_TIF2_Nucleoli_Cytoplasm_Ratio_Antagonist: University of Pittsburgh U2OS Androgen Receptor-Transcriptional Intermediary Factor 2 (AR-TIF2) Antagonism High Content Imaging Assay for Ratio of Nucleoli Translocation and Cytoplasm (AID 2283999; active means hit-call score of the fitted dose curve at least 0.9, where 1 is the maximum;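 further: antagonists lower the DHT-driven ratio of nucleolar to cytoplasmic red signal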)
Sequence of Ratio of Nucleoli Translocation and Cytoplasm, AR (gene 367) (P10275 whole entry, looked up): as the sequence (P10275 whole entry, looked up, the tested form may be a part) above
In short: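 Read-out is the ratio of nucleolar to cytoplasmic AR-RFP fluorescence, imaged by high-content microscopy in U2OS cells coexpressing TIF2-GFP. Single-point 20 uM screen, triplicate confirmation, then 0.195–50 uM dose response; activity referenced to DHT baseline.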

[19] = molecular target: Ratio of Nucleoli Translocation and Cytoplasm, AR (gene 367) (UniProt P10275); experiment: UPITT_HCI_U2OS_AR_TIF2_Nucleoli_Cytoplasm_Ratio_Agonist: University of Pittsburgh U2OS Androgen Receptor-Transcriptional Intermediary Factor 2 (AR-TIF2) Agonism High Content Imaging Assay for Ratio of Nucleoli Translocation and Cytoplasm (AID 2284000; active means hit-call score of the fitted dose curve at least 0.9, where 1 is the maximum;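 further: hits raise the red nucleolar to cytoplasm ratio above vehicle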)
In short: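 Compounds tested at 20 uM final in primary screen (0.2% DMSO) and 0.195-50 uM final in dose-response (0.5% DMSO). Imaging of human U2OS cells bearing RFP-AR and GFP-TIF2; endpoint is nucleoli/cytoplasm red signal ratio, positive direction relative to DMSO.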

Structure (SMILES): C=C(c1ccc(C(=O)O)cc1)c1cc2c(cc1C)C(C)(C)CCC2(C)C
- outcome [1]: inactive
- outcome [2]: inactive

Structure (SMILES): O=P(O)(O)CCC(F)(F)C(F)(F)C(F)(F)C(F)(F)C(F)(F)C(F)(F)C(F)(F)C(F)(F)F
- AC50 [3]: 182 µM (active)

Structure (SMILES): O=S(=O)(O)c1ccccc1
- outcome [1]: inactive
- outcome [2]: inactive

Structure (SMILES): CCCCCCCCCCCC
- AC50 [3]: 84.4 µM (active)
- outcome [4]: inactive
- outcome [1]: inactive
- outcome [2]: inactive
- outcome [5]: inactive
- outcome [6]: inactive
- outcome [7]: inactive
- outcome [8]: inactive
- outcome [9]: inactive
- outcome [10]: inactive
- outcome [11]: inactive
- outcome [12]: inactive
- outcome [13]: inactive
- outcome [14]: inactive
- outcome [15]: inactive

Structure (SMILES): O=C(c1ccccc1)c1ccccc1
- outcome [16]: inactive
- outcome [17]: inactive
- outcome [18]: inactive
- outcome [19]: inactive
- outcome [1]: inactive
- outcome [2]: inactive
- outcome [5]: inactive

Structure (SMILES): CCCCc1ccc2ccccc2c1S(=O)(=O)O
- outcome [17]: inactive
- outcome [18]: inactive
- outcome [19]: inactive

Structure (SMILES): O=C1NS(=O)(=O)c2ccccc21
- AC50 [4]: 0.00978 µM (active)
- outcome [1]: inactive
- outcome [2]: inactive
- outcome [5]: inactive
- AC50 [6]: 0.003 µM (active)
- outcome [7]: inactive
- outcome [8]: inactive
- outcome [9]: inactive
- outcome [10]: inactive
- outcome [11]: inactive
- outcome [12]: inactive
- outcome [13]: inactive
- outcome [14]: inactive
- AC50 [15]: 0.00962 µM (active)

Structure (SMILES): Oc1c(Cl)cc(Cl)cc1Sc1cc(Cl)cc(Cl)c1O
- outcome [4]: inactive
- outcome [1]: inactive
- outcome [2]: inactive
- outcome [5]: inactive
- outcome [6]: inactive
- outcome [7]: inactive
- AC50 [8]: 9.08 µM (active)
- outcome [9]: inactive
- outcome [10]: inactive
- outcome [11]: inactive
- AC50 [12]: 5 µM (active)
- outcome [13]: inactive
- AC50 [14]: 7.49 µM (active)
- outcome [15]: inactive

Structure (SMILES): CCCCCCCCCC=CCC1CC(=O)OC1=O (configuration not stated)
- AC50 [3]: 31.9 µM (active)
- outcome [16]: inactive
- outcome [19]: inactive
- outcome [1]: inactive
- outcome [2]: inactive

Structure (SMILES): NS(=O)(=O)O
- outcome [1]: inactive
- outcome [2]: inactive

Structure (SMILES): CC(C)(O)C(=O)c1ccccc1
- outcome [1]: inactive
- outcome [2]: inactive

Structure (SMILES): CN(Cc1cnc2nc(N)nc(N)c2n1)c1ccc(C(=O)N[C@@H](CCC(=O)O)C(=O)O)cc1
- outcome [16]: inactive
- outcome [17]: inactive
- outcome [19]: inactive
- outcome [1]: inactive
- outcome [2]: inactive
